About 1,900 (2.5%) of roughly 76,000 compounds were called active. Not shown: some 5% with an inconclusive outcome. The sample holds actives, similar compounds and a random draw of the others, so the mix is not that of the screen. Calls follow the shape of the dose curve; as a rule, active = well fitted inhibition curve with a large enough effect; inconclusive = small, poorly fitted or top-dose-only effect; inactive = flat fitted curve, though single readings scatter.
molecular target: Luciferin 4-monooxygenase (Photinus pyralis) (UniProt P08659); assay: Firefly luciferase inhibition profiling of diverse chemical library using quantitative high-throughput screening; also: nearly all actives have a fitted effect of over 65% in size; details: purified P. pyralis luciferase, luminescence, biochemical; series mostly up to 115 µM; activity change, negative = inhibition: at the top concentration
Excerpt: Firefly (Photinus pyralis) luciferase is one of the most commonly used transcriptional reporters for a number of reasons. It is considered one of the more dynamically responsive reporters - that is, responsive to changes in reporter transcription - as it requires no post-translational modifications and is enzymatically active directly after protein synthesis (Wood, 1998). Additionally, the half-life of the luciferase protein is short relative to other reporter-gene products (Wood, 1995). Whereas reporters with long half-lives potentially allow for increased signal due to accumulation of reporter-gene product, once accumulated in the cell, dynamic changes in reporter-gene expression may be difficult to detect(Fan and Wood, 2007; Almond et al., 2004). It has been shown that wild-type P. pyralis luciferase has a half-life of approximately four hours in mammalian cells (Thompson et al., 1991). Firefly luciferase reporter-gene assays are also generally considered one of the most sensitive assay types (Wood, 1995; Wood, 1998). Although light produced in a bioluminescence reaction is of lower intensity than that produced during fluorescence emission, this is offset by little to no background light inherent to luminescent assays. Thus the luciferase reporter can be expressed at much lower levels than fluorescent proteins while still providing robust signal. However, it was initially observed, in 1991, by Thompson et al., that compounds that resemble the substrates of firefly luciferase (FLuc) can act as competitive inhibitors of the enzyme, and that these compounds, upon interaction with luciferase in the cell, can actually stabilize the protein and increase its half-life. Accumulated intracellular FLuc protein can be measured as an increase in luminescence signal, upon addition of detection reagents (which contain high concentrations of FLuc substrates) commonly used in high-throughput screening. In cell-based reporter gene assays that use FLuc as the reporter gene to quantitate the potential influence of a given compound against the target biology, this apparent increase in luminescence can mistakenly be interpreted as identification of a compound that is active against the target of interest. FLuc inhibitory compounds that stabilize the FLuc protein will give an identical read-out, making it difficult to distinguish compounds that are active against the target from those active against FLuc. In summary, the results generated here constitutes a valuable resource for the scientific community and provides insight on identifying compounds with inhibitory activity for the commonly-used reporter, firefly luciferase. References: -Almond, B., Zdanovsky, A., Zdanovskaia, M., Ma, D., Stecha, P., Paguio, A., Garvin, D., and Wood, K. (2004). Introducing the Rapid Response Reporter Vectors. Promega Notes 87, 18-22. -Fan, F., and Wood, K.V. (2007). Bioluminescent assays for high-throughput screening. Assay Drug Dev Technol 5, 127-136. -Thompson, J.F., Hayes, L.S., and Lloyd, D.B. (1991). Modulation of firefly luciferase stability and impact on studies of gene regulation. Gene 103, 171-177. -Wood, K.V. (1998). The chemistry of bioluminescent reporter assays. Promega Notes 65, 14-20. -Wood, K.V. (1995). Marker proteins for gene expression. Curr Opin Biotechnol 6, 50-58.
Reagents: 50mM Tris acetate, pH 7.5; 10mM Mg acetate; 10uM D-luciferin (Sigma #L9504); 10uM ATP; 0.01% Tween-20; 0.05% BSA; 10nM P. pyralis luciferase (Sigma #L9506) Control compounds used were two known firefly luciferase inhibitors (compounds (2) and (5) in Auld et al., 2010), and DMSO. Assay Summary: Three microliters containing firefly luciferase substrates in buffer (final concentrations: 50mM Tris acetate, pH 7.5, 10mM Mg acetate, 0.01% Tween-20, 0.05% BSA, 10uM D-luciferin, and 10uM ATP) are dispensed into each well of a Greiner white, solid-bottom 1536-well format plate using a flying reagent dispenser (FRD). […]
% is scaled to controls: 0 for no effect and ±100 for the full control effect.

Chain of Luciferin 4-monooxygenase (Photinus pyralis) (P08659 whole entry, looked up): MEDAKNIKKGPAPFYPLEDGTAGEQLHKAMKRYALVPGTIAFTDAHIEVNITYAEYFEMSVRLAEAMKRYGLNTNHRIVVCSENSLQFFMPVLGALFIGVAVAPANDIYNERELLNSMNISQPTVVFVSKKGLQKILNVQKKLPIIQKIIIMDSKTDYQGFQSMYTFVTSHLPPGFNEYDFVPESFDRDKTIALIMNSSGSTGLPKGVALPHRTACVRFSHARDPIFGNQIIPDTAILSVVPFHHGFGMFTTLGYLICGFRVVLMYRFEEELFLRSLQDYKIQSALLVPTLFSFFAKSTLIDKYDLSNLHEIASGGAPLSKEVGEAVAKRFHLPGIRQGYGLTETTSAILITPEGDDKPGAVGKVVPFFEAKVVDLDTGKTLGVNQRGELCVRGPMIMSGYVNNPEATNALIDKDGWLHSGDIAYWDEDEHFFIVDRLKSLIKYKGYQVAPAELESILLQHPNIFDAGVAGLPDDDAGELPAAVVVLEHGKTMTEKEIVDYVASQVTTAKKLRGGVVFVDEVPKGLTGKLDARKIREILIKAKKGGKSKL

Question: For `CN(C)CCN(C)c1ccc(-c2nc(-c3ccccc3F)no2)cn1`, which Potency is on record?
Answer: The Potency was 15.8 µM (active).

Question: With `CN(C)Cc1cn2c(=O)n(C)cc(-c3cccc(OCc4ccccc4)c3)c2n1` as the compound, how does the “activity change, negative = inhibition” value read?
Answer: The value was -15.5% [at 172 µM] (inactive).

Question: Which Potency does the source give for `COc1ccc(-c2nc3ccncc3[nH]2)cc1` here?
Answer: The Potency was 31.6 µM (active).

Question: For `Cc1nn(-c2ccc(C(C)C)cc2)c(C)c1[C@@H]1C=C[C@@H](NC(=O)Nc2ccccc2)C1`, which Potency is on record?
Answer: Its Potency is 3.55 µM (active).

Question: How did the “activity change, negative = inhibition” value turn out when `Cc1cc(C)cc(C(=O)NC2CCN(c3cc(-c4cccs4)[nH]n3)C2)c1` (centres undefined) was run?
Answer: Its value is 9.15% (inactive).

Question: `Nc1nc(C2CC(NC(=O)CCc3nc4ccc(F)cc4[nH]3)C2)cc(=O)[nH]1` (centres undefined) was tested. Which “activity change, negative = inhibition” value did it give?
Answer: The value was 1.51% (inactive).

Question: With `CN1N=C(C(=O)N2CCC(CCC(=O)Nc3ccc4c(c3)OCCO4)CC2)CCC1=O` as the compound, how does the “activity change, negative = inhibition” value read?
Answer: The value was -20% (inactive).

Question: `O=C(Nc1cccc(F)c1)N1CCCC(CN2CCOCC2)CC1` (centres undefined) was tested. Which “activity change, negative = inhibition” value did it give?
Answer: The value was -4.29% (inactive).

Question: `O=C(NC1CCCN(c2cc(-c3ccc(Cl)cc3)[nH]n2)C1)c1ccncc1` (centres undefined) was tested. Which Potency did it give?
Answer: The Potency was 12.6 µM (active).

Question: `Cc1cn2nc(C(=O)N3CCC(NC(=O)c4ccc(C#N)cc4)CC3)cc2c(=O)[nH]1` was tested. Which “activity change, negative = inhibition” value did it give?
Answer: Its value is 5.34% (inactive).

Question: For `COc1ccc(NC(=O)CCC2CCN(S(=O)(=O)c3ccc(C)cc3)CC2)cc1F`, which “activity change, negative = inhibition” value is on record?
Answer: Its value is -1.42% (inactive).

Question: Which Potency does the source give for `O=C(NCc1ccc(F)c(Cl)c1)C1CCN(C(=O)c2ncn3c2COC(c2ccccc2)C3)CC1` (centres undefined) here?
Answer: The Potency was 11.2 µM (active).

Question: How did the Potency turn out when `CN1c2cc(C(=O)Nc3ccccc3)ccc2C(=O)N2CCCCCC21` (centres undefined) was run?
Answer: The Potency was 6.31 µM (active).

Question: For `O=C(NCCC1CCN(C(=O)Nc2cc(F)ccc2F)CC1)c1cc(F)ccc1F`, which “activity change, negative = inhibition” value is on record?
Answer: The value was -11.4% (inactive).

Question: `Cc1ccc(-c2nc(CNS(=O)(=O)C3CC3)[nH]c2-c2ccccn2)cc1` was tested. Which “activity change, negative = inhibition” value did it give?
Answer: The value was -3.9% (inactive).

Question: For `CC(C)Oc1cccc(-c2nc(C(=O)NCc3ccc(F)cc3)cs2)c1`, which “activity change, negative = inhibition” value is on record?
Answer: Its value is -8.88% (inactive).

Question: How did the “activity change, negative = inhibition” value turn out when `CCOc1ccc(C(=O)N2CCC(Cc3nc(C(C)C)no3)CC2)cc1` was run?
Answer: The value was 13.5% (inactive).

Question: With `Cc1ccc(-c2nc(C(=O)N3CCN(c4ccccn4)CC3)no2)cc1` as the compound, how does the Potency read?
Answer: Its Potency is 14.1 µM (active).

Question: How did the “activity change, negative = inhibition” value turn out when `N#Cc1cc2c(nc1N1CCN(C3CCCC3)C(CCO)C1)CCCC2` (centres undefined) was run?
Answer: Its value is 3.08% (inactive).

Question: `CCOc1ccc(Nc2ncncc2-c2nc(-c3ccccc3)no2)cc1` was tested. Which “activity change, negative = inhibition” value did it give?
Answer: Its value is 5.94% (inactive).

Question: How did the Potency turn out when `O=C(NCc1ccnc2[nH]ccc12)c1ccccn1` was run?
Answer: The Potency was 28.2 µM (active).

Question: With `COc1ccc(CN2CCC3(COc4ccccc4C(=O)N3)C2)cc1` (centres undefined) as the compound, how does the “activity change, negative = inhibition” value read?
Answer: Its value is 2.84% (inactive).

Question: How did the “activity change, negative = inhibition” value turn out when `Cc1c(-c2ccc(F)cc2)[nH]c2ccc(CNC(=O)c3ccc(CO)o3)cc12` was run?
Answer: Its value is -17.7% (inactive).

Question: For `Cc1cccc2c(C3CCN(S(=O)(=O)c4cc(Cl)cc(Cl)c4)CC3)c[nH]c12`, which “activity change, negative = inhibition” value is on record?
Answer: Its value is 2.81% (inactive).

Question: `CCNC(=O)O[C@@H]1CO[C@H]2[C@@H]1OC[C@@H]2NC(=S)Nc1cccc2ccccc12` was tested. Which “activity change, negative = inhibition” value did it give?
Answer: Its value is -20% [at 172 µM] (inactive).

Question: With `COc1ncccc1-c1cc(-c2cn[nH]c2)c2cncn2c1` as the compound, how does the “activity change, negative = inhibition” value read?
Answer: Its value is 10% [at 230 µM] (inactive).

Question: For `Cc1noc(-c2cccc(OC3CN(C(=O)c4ccco4)C3)c2)n1`, which “activity change, negative = inhibition” value is on record?
Answer: The value was -3.66% (inactive).

Question: With `Cc1cccc(S(=O)(=O)N2CCc3c(C(=O)NC(C)C)cccc32)c1` as the compound, how does the “activity change, negative = inhibition” value read?
Answer: Its value is 8.99% (inactive).

Question: For `Cc1noc(CC2CCOC3(CCN(C(=O)c4ccc(C#N)cc4)CC3)C2)n1` (centres undefined), which “activity change, negative = inhibition” value is on record?
Answer: Its value is -10.8% (inactive).

Question: How did the “activity change, negative = inhibition” value turn out when `Cc1ccc(C(=O)N2CCN(C(=O)c3nnn4c3COC(c3ccccc3)C4)CC2)cc1` (centres undefined) was run?
Answer: The value was -10.9% (inactive).

Question: With `O=C(O)[C@@H]1CN(C(=O)NC2CCCC2)C[C@H]1c1ccccn1` as the compound, how does the “activity change, negative = inhibition” value read?
Answer: Its value is 0% (inactive).

Question: How did the Potency turn out when `COc1cc(F)ccc1-c1ccc(COc2ccc3c(cnn3CCC(=O)O)c2)cc1` was run?
Answer: The Potency was 44.7 µM (active).

Question: `O=C1CN(Cc2ccc(-c3ccccc3)cc2)CCN1c1cc(Cl)ncn1` was tested. Which “activity change, negative = inhibition” value did it give?
Answer: The value was -11.2% (inactive).

Question: `COc1ccc(-c2noc(-c3cccn3CC(=O)Nc3ccccc3)n2)cc1F` was tested. Which “activity change, negative = inhibition” value did it give?
Answer: The value was 0.68% (inactive).

Question: Which “activity change, negative = inhibition” value does the source give for `O=C([C@@H]1C[C@H](Oc2ccccc2)CN1C(=O)CN1CCCCCC1)N1CCCC1` here?
Answer: Its value is -13.3% (inactive).

Question: For `Cn1cnnc1CC1CCN(c2nnnn2-c2ccccc2)CC1`, which “activity change, negative = inhibition” value is on record?
Answer: The value was 1.99% (inactive).

Question: How did the “activity change, negative = inhibition” value turn out when `Cn1cccc1C(=O)N1CCCC(c2nc(-c3ccccc3)no2)CCNC(=O)CC1` (centres undefined) was run?
Answer: Its value is 2.73% (inactive).

Question: Which “activity change, negative = inhibition” value does the source give for `O=C(NC1CCCN(c2cc(-c3ccccc3)[nH]n2)C1)c1cccc(Cl)c1` (centres undefined) here?
Answer: Its value is -10% (inactive).

Question: Which “activity change, negative = inhibition” value does the source give for `CC(C)c1noc([C@H]2C[C@@H]3C(=O)NCCCCCCN(C(=O)Cc4cccnc4)[C@@H]3C2)n1` here?
Answer: The value was -15.9% (inactive).

Question: `Cn1ccc(Nc2cc3c(cn2)CN(CCc2ccccc2)CCN3)n1` was tested. Which “activity change, negative = inhibition” value did it give?
Answer: Its value is 3.4% [at 172 µM] (inactive).

Question: Which “activity change, negative = inhibition” value does the source give for `CN(C)Cc1nnc(C2CCCN(C(=O)C3(N)CCNCC3)C2)n1C` (centres undefined) here?
Answer: Its value is -2.13% (inactive).

Question: Which “activity change, negative = inhibition” value does the source give for `Cc1cccnc1C(=O)N[C@@H]1CN(c2ncccn2)C[C@H]1CO` here?
Answer: Its value is -4.45% (inactive).

Question: How did the “activity change, negative = inhibition” value turn out when `C[S+](=O)([O-])c1cccc(-c2ncc3c(n2)OCCN(Cc2ccc(F)cc2F)C3=O)c1` was run?
Answer: The value was -3.96% (inactive).

Question: For `O=C(NCC1CC1)c1nc2c(o1)CCN(CCc1ccccc1)CC2`, which “activity change, negative = inhibition” value is on record?
Answer: The value was -18.4% [at 172 µM] (inactive).

Question: For `O=C(NCc1ccccn1)C1CN(S(=O)(=O)c2cccs2)CC12CCCCC2` (centres undefined), which “activity change, negative = inhibition” value is on record?
Answer: The value was -9.22% (inactive).

Question: With `COCc1nc(-c2ccc(NC(=O)Cn3nc4c(cc3=O)CCCC4)cc2)n[nH]1` as the compound, how does the “activity change, negative = inhibition” value read?
Answer: The value was 5.99% (inactive).

Question: With `Cc1ccc(NC(=O)Nc2ccc(C)n(CC(=O)NCCN3CCCC3)c2=O)cc1` as the compound, how does the Potency read?
Answer: Its Potency is 14.1 µM (active).

Question: How did the Potency turn out when `O=C(NC1CCN(c2cc(-c3ccc(F)cc3)[nH]n2)C1)c1cc2ccccc2[nH]1` (centres undefined) was run?
Answer: Its Potency is 6.31 µM (active).

Question: With `O=C(C[C@@H]1CCNC[C@@H]1Cc1cc(CSc2ccccc2)on1)NCc1ccc2c(c1)OCO2` as the compound, how does the “activity change, negative = inhibition” value read?
Answer: Its value is -0.784% (inactive).
